About 960 (1.5%) of roughly 66,000 compounds showed an effect of 50% or more. Only a selection was taken, and strong results are over-represented in it overall.
Test system: Trypanosoma brucei
Test: Trypanosoma brucei 72 hour study
Assay type: functional, organism-based
Parameters: scale not given: in the data most compounds retested in dose-response had high values

## Cc1ccc(-c2ccc(C3CNCCO3)nc2)cc1.Cl (configuration not stated)
30.3 µM, […]
  Percent Effect: 88.62%

## CS(=O)(=O)NCc1cnc2n1CCN(Cc1cccnc1)CC2.O=C(O)C(F)(F)F.O=C(O)C(F)(F)F
30 µM, 30.03 µM
  Percent Effect: -10.23%

## CN(Cc1cccnc1)[C@@H]1CN(C(=O)c2ccoc2)[C@@H]2CCCO[C@H]12.O=C(O)C(F)(F)F.O=C(O)C(F)(F)F
30.3 µM, […]
  Percent Effect: -7.538%

## Cc1cc2nc(C(C)C)cc(NCCNc3ncccc3C)n2n1
30 µM, 30.03 µM
  Percent Effect: -45.75%

## Cc1ccc(CN(CCCn2ccnc2)Cc2cnc(N(C)C)nc2)s1.O=C(O)CC(O)(CC(=O)O)C(=O)O
30.3 µM, […]
  Percent Effect: -19.58%

## CN1CC2(CCN(C(=O)c3cccnc3)CC2)c2cccc(F)c21.Cl
30.3 µM, […]
  Percent Effect: -15.84%

## FC(F)(F)Oc1ccc(-c2c[nH]c([C@@H]3COCCN3)n2)cc1
30 µM, 30.03 µM
  Percent Effect: 62.77%

## Cl.c1cnc2c(c1)cc([C@@H]1CCCO1)n2CCN1CCOCC1
30.3 µM, […]
  Percent Effect: -1.684%

## COCC1c2c(cnn2CC2CC2)CCN1Cc1cccs1.O=C(O)C(F)(F)F.O=C(O)C(F)(F)F (configuration not stated)
30 µM, 30.03 µM
  Percent Effect: -88.48%

## CO[C@H]1CN(C(C)C)C[C@@H]1NC(=O)Nc1ccc(C(F)(F)F)cc1
30 µM, 30.03 µM
  Percent Effect: 82.01%

## O=C(Cc1cccc(F)c1)N1C[C@H]2CN(Cc3ccccn3)C[C@H]2C1.O=C(O)C(F)(F)F
30.3 µM, […]
  Percent Effect: -6.988%

## O=C(O)C(F)(F)F.O=C(c1ccnnc1)N1C[C@H](Oc2ccccn2)[C@H]2OCCC[C@H]21
30.3 µM, […]
  Percent Effect: -55.97%

## O=C(c1ccncc1)N1CCC(Oc2cccc(C(F)(F)F)c2)CC1
30.3 µM, […]
  Percent Effect: 37.18%

## Cc1n[nH]cc1CNC1(c2ccc(Br)cc2)CC1
30.3 µM, […]
  Percent Effect: -166.2%

## Cc1sc2c(C3CCNCC3)nc(Nc3cccc(F)c3)n2c1C.Cl
30.3 µM, […]
  Percent Effect: 99.26%

## CC(O)CN(C)c1cc(C(F)(F)F)nc(-c2cccnc2)n1 (configuration not stated)
30 µM, 30.03 µM
  Percent Effect: 14.71%

## Br.Cc1ccc(C(=O)CN(C2=NCCCCC2)c2ccccc2)cc1
30 µM, 30.03 µM
  Percent Effect: -7.636%

## CCc1nc(NCC(=O)N2CCOCC2)c2c(n1)c(C)nn2CC
30 µM, 30.03 µM
  Percent Effect: 60.24%

## CO[C@@H]1CCN(c2nnc(C)s2)C[C@@H]1Cc1ccccc1.O=C(O)C(F)(F)F
30.3 µM, […]
  Percent Effect: -5.303%

## Cc1nnc(CN2CCCC(CCc3ccccc3C(F)(F)F)C2)o1 (configuration not stated)
30.3 µM, […]
  Percent Effect: 32.35%

## CS(=O)(=O)NCCCNC(=O)c1cnc(-c2ccsc2)s1
30 µM, 30.03 µM
  Percent Effect: -7.977%

## O=C(O)C(F)(F)F.O=C1CC2(CNCCN(C(=O)Nc3ccccc3)C2)CN1 (configuration not stated)
30.3 µM, […]
  Percent Effect: -24.96%

## c1ccc2c(c1)CCN(c1nc(-c3ccncc3)nc3c1CCNC3)C2
30 µM, 30.03 µM
  Percent Effect: -16.52%

## CCN(Cc1ccc(O)c(C(=O)O)c1)CC1CCOCC1
30 µM, 30.03 µM
  Percent Effect: -62.42%

## Cc1ccc2c(c1)nc1n2[C@@H](CNC(=O)c2cncnc2)COC1
30.3 µM, […]
  Percent Effect: -3.868%

## O=C(C1CCOCC1)N1C[C@H]2C[C@H](OCc3ccccc3)C[C@H]2C1
30.3 µM, […]
  Percent Effect: 32.35%

## CN(C)CCOCC1CN(Cc2ccsc2)Cc2nnn(C)c21.O=C(O)C(F)(F)F.O=C(O)C(F)(F)F (configuration not stated)
30.3 µM, […]
  Percent Effect: -20.25%

## CN(C)c1ccc(C(=O)N2CCCC(n3cccn3)C2)cn1 (configuration not stated)
30.3 µM, […]
  Percent Effect: -20.71%

## Cc1nccn1C1CCCN(C(=O)c2ccc(N(C)C)nc2)C1 (configuration not stated)
30 µM, 30.03 µM
  Percent Effect: 59.27%

## Cc1nc(C)n(C2CCCN(C(=O)c3ccc(O)nc3)C2)n1 (configuration not stated)
10 µM
  Percent Effect: -79.94%

## Cc1nc(C)n(C2CCCN(C(=O)c3ccc(NC4CC4)nc3)C2)n1 (configuration not stated)
30 µM, 30.03 µM
  Percent Effect: 56.19%

## Cc1cc(C)n(C2CCCN(C(=O)c3ccc(NC4CC4)nc3)C2)n1 (configuration not stated)
30 µM, 30.03 µM
  Percent Effect: 3.181%

## Cc1nccn1C1CCCN(C(=O)c2ccc(N(C)C)nn2)C1 (configuration not stated)
30.3 µM, […]
  Percent Effect: -14.31%

## c1cc(-c2cscn2)cc(N2CCC(NCCc3cccs3)CC2)c1
30.3 µM, […]
  Percent Effect: 64.97%

## c1ccc(-c2cccc(N3CCC(NCCc4cscn4)CC3)c2)cc1
30.3 µM, […]
  Percent Effect: 99.95%

## CN(Cc1nccs1)C1CCN(c2cccc(-c3cscn3)c2)CC1
30.3 µM, […]
  Percent Effect: -33.72%

## O=C1CCCN1c1cccc(N2CCC(NCCc3cscn3)CC2)c1
30.3 µM, […]
  Percent Effect: 6.374%

## CC(C)CC(C)NC1CCN(c2cccc(-c3cscn3)c2)CC1 (configuration not stated)
30 µM, 30.03 µM
  Percent Effect: -3.57%

## CN(C)CCCN(C)C1CCN(c2cccc(-c3cscn3)c2)CC1
30.3 µM, […]
  Percent Effect: 17.15%

## CC1(c2ccc(Br)cc2)CC(=O)N(CC(N)=O)C1=O (configuration not stated)
30.3 µM, […]
  Percent Effect: -17.28%

## Cn1cc(C(=O)CC2CCCN2C(=O)c2cccc3ncccc23)cn1 (configuration not stated)
30.3 µM, […]
  Percent Effect: -17.51%

## Cc1ccc(C(=O)NCCC2CN(C3CCCC3)CCO2)c(C)c1 (configuration not stated)
30 µM, 30.03 µM
  Percent Effect: 0.3212%

## O=C(c1cc2c(Cl)cccc2[nH]1)N1CCN(CCc2ccccn2)CC1
30 µM, 30.03 µM
  Percent Effect: 6.57%

## CCOC(=O)c1ccc(S(=O)(=O)NCc2cccnc2N(C)C)cc1
10 µM
  Percent Effect: -42.9%

## Cc1ccc(CCC(=O)N(C)CCN2CCOCC2)c(C)c1
30 µM, 30.03 µM
  Percent Effect: 15.97%

## CCOc1nnc(CN2CCCC(c3nc4ccccc4[nH]3)C2)s1 (configuration not stated)
30 µM, 30.03 µM
  Percent Effect: -9.691%

## Cl.Cn1nc(C2CCCN(Cc3ccc(F)cc3)C2)c2nccnc21 (configuration not stated)
30.3 µM, […]
  Percent Effect: 4.536%

## Fc1ccc(CN2CCCC(c3cc4ncccc4[nH]3)C2)cc1 (configuration not stated)
30.3 µM, […]
  Percent Effect: 55.67%

## CCOc1ccc(CN2CCCC(c3cc4ncccc4[nH]3)C2)cc1 (configuration not stated)
30.3 µM, […]
  Percent Effect: 100.2%

## CC(=O)Nc1ccc(CN2CCCC(c3cc4ncccc4[nH]3)C2)cc1 (configuration not stated)
30.3 µM, […]
  Percent Effect: 8.67%

## CCOc1ccc(CN2CCN(C(=O)c3cc(C4CC4)[nH]n3)CC2)cc1
30.3 µM, […]
  Percent Effect: -13.15%
10 mM, 10 mM as filed; unlikely as a test dose
  Percent Effect: -41.12%

— ChEMBL document CHEMBL3988442, “University of Dundee, Small-Polar-MMV Screening Library” (2021)
